# Measured values published in PubChem BioAssay AID488794 (Sanford-Burnham Center for Chemical Genomics, 2010).
# The whole screen tested about 1,000 compounds, of which about 550 (55%) were called active. Cut-off read from the data, not from the text of the source: active = inhibition above about 50%; inactive = the rest. So high a share suggests a set chosen from earlier hits. A selection follows.
# Assay: NALP3 inhibitors in yeast, repeat test, confirmation, luminescence, single concentration, retest (AID 488794)
# Settings: yeast expressing human NALP3, luminescence read-out; at 10 µM; stronger effect = higher value
row,SMILES,inhibition
1,Cc1ccc(-c2nc3ccccc3c(=O)n2-c2ccc(Br)cn2)cc1,45.7% (inactive)
2,CCCCCCCCCCCCn1ccc(=N)cc1,82.8% (active)
3,Cc1cc2ccccn2c1C(C[N+](=O)[O-])c1c(F)cccc1Cl (centres undefined),23.2% (inactive)
4,O=C1/C(=C\c2ccc3c(c2)OCO3)N2CCC1CC2,35% (inactive)
